Assay outcomes deposited in PubChem by several laboratories.
A selection: hits, their analogues and other compounds. The true share with any hit is near 2.3%.
Bcl-xL primary: Bcl-xL (human) inhibition; AID 2129; actives 0.7% (n = 320,000); inhibition, % at 10.9 µM; GST-Bcl-xL / FITC-Bim BH3 peptide fluorescence polarization;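 active = inhibition above the mean of all tested compounds plus 3 SD, cutoff set per campaign, cut at about 30% in these data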;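 also: 0% = DMSO wells and 100% = unlabeled Bim-BH3 peptide competitor; inhibitors lower millipolarization by displacing the labeled peptide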
Target sequence (Q07817 whole entry, looked up): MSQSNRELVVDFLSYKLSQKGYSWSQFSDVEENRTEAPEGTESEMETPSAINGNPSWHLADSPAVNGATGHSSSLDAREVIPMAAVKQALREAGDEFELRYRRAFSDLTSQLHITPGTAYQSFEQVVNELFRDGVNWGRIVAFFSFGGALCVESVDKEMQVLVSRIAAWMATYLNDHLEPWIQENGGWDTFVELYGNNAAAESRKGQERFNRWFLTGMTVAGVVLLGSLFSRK
Mcl1-Bid inh: Mcl-1/Bid interaction inhibition; inhibition, % at 21.7 µM; actives 0.97% (n = 220,000); TR-FRET Mcl-1/Bid-Dy647 peptide binding, 1536-well; AID 1021;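 active = compounds that cut the binding signal by more than half at the single screening dose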;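 also: His-tagged Mcl-1 with europium anti-His antibody binding Bid BH3 peptide; 0% = Mcl-1 plus peptide wells and 100% = peptide-only wells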
Target sequence (Q07820 whole entry, looked up): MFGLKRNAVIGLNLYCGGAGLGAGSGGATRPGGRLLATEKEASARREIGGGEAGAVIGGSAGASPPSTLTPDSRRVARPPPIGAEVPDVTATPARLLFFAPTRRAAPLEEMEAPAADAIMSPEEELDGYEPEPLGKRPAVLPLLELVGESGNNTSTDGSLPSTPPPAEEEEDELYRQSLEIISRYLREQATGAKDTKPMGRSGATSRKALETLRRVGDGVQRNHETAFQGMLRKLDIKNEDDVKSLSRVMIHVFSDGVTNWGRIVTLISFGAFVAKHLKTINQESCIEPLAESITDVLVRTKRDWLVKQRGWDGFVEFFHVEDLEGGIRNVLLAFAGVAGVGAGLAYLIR
GLD-1 TGE inh: GLD-1-TGE RNA interaction inhibition (C. elegans) | inhibition, % at 5.96 µM | actives 0.44% (n = 320,000) | AID 2280 | purified GLD-1 + fluorescein TGE RNA, fluorescence polarization | Q17339;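 active = percent inhibition above a per-plate cutoff, the plate mean of test compounds plus 3 SD, cut at about 30% in these data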;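 also: 0% = DMSO wells with GLD-1 and probe and 100% = wells lacking GLD-1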
Mcl1-Noxa inh: disrupts binding of human Mcl-1 to Noxa peptide; Q07820; TR-FRET Mcl-1/Noxa peptide binding, 2 h; inhibition, % at 21.7 µM; actives 1.5% (n = 220,000);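 active = compounds that cut the protein-peptide binding signal by more than 50% relative to plate controls in a single-dose test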;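 also: His-tagged Mcl-1 with rhodamine Noxa BH3 peptide and terbium anti-His antibody; 0% = Mcl-1 plus Noxa peptide wells and 100% = peptide-only wells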
MCL1-BIM inh: disrupts human MCL1 binding to BIM-BH3 peptide. Q07820. GST-MCL1 / FITC-Bim-BH3 fluorescence polarization. inhibition, % at 10.9 µM. actives 0.68% (n = 320,000). AID 2057;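 active = inhibition above the mean inhibition of all tested compounds plus 3 SD, set per campaign, cut at about 40% in these data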;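 also: 0% = DMSO wells and 100% = unlabeled Bim-BH3 peptide control; higher means more loss of mP so more displacement of Bim peptide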
Bim-Mcl-1: disrupts Bim peptide binding to human Mcl-1; Q07820; Bead-based flow cytometry, Bim peptide-Mcl-1 binding; inhibition, % at 10 µM; actives 0.1% (n = 190,000); in the data active = inhibition above about 40%;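 also: 0% = no compound tracer wells and 100% = peptide blocker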
Active calls of the source: *; . = no result shown; ! = repeats disagree.

SMILES | Bcl-xL primary | Mcl1-Bid inh | GLD-1 TGE inh | Mcl1-Noxa inh | MCL1-BIM inh | Bim-Mcl-1
Cc1ccc(S(=O)(=O)CCC(=O)Oc2ccc(-c3nnco3)cc2)cc1 | 0.3 | . | 1.8 | . | -1.4 | .
CCOC(=O)c1nnn(-c2nonc2N)c1CS(=O)(=O)c1ccccc1 | 1.8 | 54.6* | 3.1 | 10.9 | -6.0 | -1.0
O=[N+]([O-])c1cc(S(=O)(=O)Nc2ccc(Cl)cc2)ccc1N/N=C/c1ccncc1 | 4.9 | 25.9 | -2.1 | 51.7* | 0.7 | -2.0
COc1ccc(CCNC(=O)c2ccc(=O)[nH]n2)cc1OC | 5.5 | 100.0* | 1.2 | 2.3 | 0.9 | 0.0
Cc1sc(NC(=O)c2ccco2)c(CN2CCCCC2)c1C | 37.7* | -63.8 | 30.6 | -11.7 | 39.8 | 4.0
CNC(=S)Nc1cc(C)ccc1OC(F)F | 4.1 | 97.9* | 6.9 | 37.3 | 2.0 | -4.0
Cc1occc1C(=O)N=Nc1c(O)[nH]c2ccc(Br)cc12 | 5.7 | 35.7 | 2.3 | 51.3* | 8.8 | 16.0
C=CCN1C(=O)/C(=C/c2ccc(O)cc2)S/C1=N/c1nccs1 | -9.2 | -59.6 | -103.5 | 14.1 | -33.4 | -1.0
Nc1ccc(NC(=O)c2ccc(C(=O)Nc3ccc(N)cc3)cc2)cc1 | -8.2 | 61.5* | 0.1 | 22.7 | -0.2 | .
COc1ccc(/C=C2/C(=O)N(Cc3ccccc3)N=C2C)cc1 | 3.4 | -24.5 | 0.1 | 7.5 | -8.9 | -3.0
COc1cc(C2C(C#N)=C(N)Oc3cc(C)n(CC4CCCO4)c(=O)c32)cc2c1OCO2 (centres undefined) | . | -39.4 | . | -7.0 | . | -2.0
O=C(c1ccc(Cl)c([N+](=O)[O-])c1)N(Cc1ccco1)C1CCS(=O)(=O)C1 (centres undefined) | -4.0 | . | -2.2 | . | -6.5 | .
CCN(CC)c1ccc(NC(=O)OC)cc1 | -3.9 | -53.1 | -5.8 | 68.5* | -12.7 | 3.0
COc1ccc(NN=Nc2nc3c([nH]2)c(=O)n(C)c(=O)n3C)cc1 | 12.7 | 5.5 | 2.5 | 67.4* | 7.1 | .
c1ccc2c(SCc3cn4ccccc4n3)nncc2c1 | 53.9* | 8.8 | 3.2 | 0.2 | 1.2 | -2.0
Cc1cc(C)c2nc3nc(C)c(C)cc3c(N)c2c1 | . | -8.5 | . | 43.0 | . | 10.0
COc1ccc(C(=O)/C=C/c2ccc(N3CCCCC3)c([N+](=O)[O-])c2)c(OC)c1 | -3.0 | -11.3 | -0.6 | 4.6 | -9.1 | -2.0
CC(=O)OCCn1c2nc(=O)[nH]c(=O)c-2nc2cc(C)c(C)cc21 | . | 96.4* | . | 14.3 | . | .
Cc1ccc(-n2nc(-c3cccnc3)cc2C(=O)N2CCOCC2)c(C)c1 | 7.2 | -18.3 | -3.2 | 8.8 | 8.7 | -1.0
Cc1ccccc1C(=O)Nc1ccc2c(C#N)c3nc4ccccc4nc3n2c1 | 41.6* | 84.1* | 12.7 | 70.4* | 36.6 | 4.0
CC1CCCCN1c1ccc(N)cc1C(N)=O (centres undefined) | 5.5 | -13.7 | -1.3 | -1.9 | 3.1 | -2.0
Cc1cc(NC(=O)COc2coc(CN3CCN(c4ccccc4F)CC3)cc2=O)no1 | 4.5 | . | 7.4 | . | 2.5 | .
Cc1ccccc1N(C)S(=O)(=O)c1ccc2[nH]cc(C(=O)NCC3CCCO3)c(=O)c2c1 (centres undefined) | -1.1 | 65.7* | 5.6 | 41.5 | -6.5 | -1.0
CC1=C(c2ccccc2)[N+](=O)C2(CCCC2)N1[O-] | -0.4 | -3.1 | 6.4 | 3.8 | -7.1 | 1.0
NNc1nc(-c2ccccc2)cs1 | 10.4 | 83.2* | -2.2 | 3.8 | 5.0 | -7.0
SMILES | Bcl-xL primary | Mcl1-Bid inh | GLD-1 TGE inh | Mcl1-Noxa inh | MCL1-BIM inh | Bim-Mcl-1
Cc1ccc(NC(=O)c2ccc(Cl)c(N3C(=O)C=CC3=O)c2)cc1 | 12.9 | 29.2 | 6.3 | 57.4* | 16.5 | -8.0
Cc1nnc(N2C(=O)C(O)=C(C(=O)c3ccco3)C2c2ccc(C(C)(C)C)cc2)s1 (centres undefined) | 33.0* | -19.2 | 31.5* | 2.9 | 30.5 | 0.0
O=[N+]([O-])c1ccc(CNCc2cc(Cl)ccc2O)cc1 | 2.0 | . | 1.4 | . | -10.1 | .
COc1ccc(NC(=O)c2ccco2)cc1NC(=O)c1ccco1 | 10.2 | 0.4 | 5.6 | -23.5 | 3.1 | 41.0*
CC1=C(C(=O)OCC(C)C)C(c2ccsc2)NC(=O)N1 (centres undefined) | -3.0 | -4.9 | 5.2 | 78.6* | -5.9 | -3.0
Cc1cccc(Cn2c(N3CCc4ccccc4C3)nc3c2c(=O)[nH]c(=O)n3C)c1 | -0.1 | 1.3 | 5.7 | 62.8* | -0.2 | 1.0
CN(C)c1ncc(/C=C2/C(=O)NC(=S)N(C3CCCCC3)C2=O)cn1 | . | 9.2 | . | 61.0* | . | 0.0
O=C(COC(=O)CCNS(=O)(=O)c1ccc2c(c1)OCCO2)NC1CCCc2ccccc21 (centres undefined) | 1.5 | 75.6* | 1.7 | 3.7 | -0.1 | -47.0
CCCCn1c(N)c(N(CCOC)C(=O)COC(=O)c2cc(CCC)c(C)s2)c(=O)[nH]c1=O | -7.0 | . | 2.2 | . | -14.7 | .
COc1cccc(-c2nn(C)c3sc(C(=O)NCc4ccc(C)o4)cc23)c1 | 1.1 | -7.9 | 4.5 | 59.8* | 3.4 | 2.0
COC(=O)c1sc(-c2ccc(Cl)cc2)cc1N | 1.6 | -21.0 | 5.3 | 13.0 | 2.6 | .
CCn1c(-c2cccc(Br)c2)n[nH]c1=S | -17.4 | 96.7* | 0.2 | 44.6 | -7.2 | -7.0
COc1ccc(/C=N/NC(=O)CCOc2ccccc2C)cc1OC | 0.5 | -19.7 | -3.1 | 5.3 | 4.9 | -5.0
COC(=O)C1=C(C)N(Cc2ccco2)C(=O)/C1=C\c1ccc(N(C)C)cc1 | 4.4 | -66.4 | -2.6 | 53.7* | -6.5 | 0.0
Cc1ccc(CSc2nnc(SCC(=O)N/N=C/c3c[nH]c4ccccc34)s2)cc1 | . | 89.7* | . | 75.7* | . | 2.0
Cc1cc(S(=O)(=O)NCCc2ccncc2)cc(C)c1F | 5.7 | . | 6.5 | . | 5.1 | .
COc1ccc(CN2C(=O)c3ccc(C(=O)O)cc3C2=O)cc1 | -2.6 | . | 0.9 | . | -0.8 | .
CCCCNC(=O)CS(=O)Cc1nc(-c2cccc(C)c2)oc1C (centres undefined) | -0.8 | -11.7 | 2.2 | 22.9 | -0.1 | 1.0
CC(Sc1nc2c(N)ncnc2n1CCOc1ccccc1)C(=O)O (centres undefined) | -0.1 | . | -6.5 | . | -6.8 | .
O=C(Nc1c2c(nn1-c1ccc([N+](=O)[O-])cc1)CS(=O)(=O)C2)c1ccco1 | 2.9 | . | 0.1 | . | 5.9 | .
C[C@H](CO)N1C[C@H](C)[C@@H](CN(C)C(=O)NC2CCCCC2)Oc2ccc(NS(C)(=O)=O)cc2C1=O | . | . | 4.9 | . | . | .
CC(C)CC1NC(=S)N(C2CCCCC2)C1=O (centres undefined) | 2.2 | -61.6 | 1.2 | 7.2 | 13.0 | 0.0
